Where a name gives a salt, the structure may show the parent alone.
Columns and labels:
Conditions in all cases: incubation time: 27 h, anaerobic, 37 °C;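 for the amine columns active = adjusted P below 0.05 in both replicates with a change the same way and a mean fold change under 0.8 or over 1.25; inactive = the rest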
[1] = system: Clostridium sporogenes DSM 1664; experiment: growth (OD595) fold change vs plate DMSO controls (fold change (ratio)); higher = more growth
Outline: (§1)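 The reported measure is growth: the fold change against the median of DMSO controls on the plate. Absorbance at 595 nm from anaerobic 96-well mGAM cultures grown for 27 h at 37 °C was blank-subtracted, corrected for background with 20 µM compound solutions in water, and converted to OD with a calibration factor of 5. Fold changes above 1.5 appear as NA, and values are the mean of 2 biological replicates.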

Escherichia coli IAI1 [2] = experiment: as above
Outline: as §1

[3] = system: Klebsiella aerogenes DSM 30053; experiment: as above
Outline: as §1

[4] = system: Ruminococcus gnavus DSM 108212; experiment: as above
Outline: as §1

[5] = system: Klebsiella aerogenes DSM 30053; experiment: fold change of Histamine concentration vs plate DMSO controls (fold change (ratio)); higher = more amine produced, active = hit call of the paper (significant change in both replicates, either direction)
Outline: (§2)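 Anaerobic mGAM cultures of four gut bacterial strains were grown at 37 °C for 27 h in 80 µL wells, starting at OD 0.1 before 1:1 dilution. Compounds were at 20 µM final (sweeteners 50 µM). Whole cultures were extracted with cold acetonitrile/methanol containing 0.1% formic acid and centrifuged. Amines were quantified by LC–triple-quadrupole MS (dynamic MRM) against external calibration curves and drift-corrected within batch. Each value is the fold change versus plate DMSO controls, averaged over 2 biological replicates.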

[6] = system: Clostridium sporogenes DSM 1664; experiment: fold change of Tryptamine concentration vs plate DMSO controls (fold change (ratio)); higher = more amine produced, active = hit call of the paper (significant change in both replicates, either direction)
Outline: as §2

[7] = system: Ruminococcus gnavus DSM 108212; experiment: as above
Outline: as §2

Escherichia coli IAI1 [8] = experiment: fold change of Putrescine concentration vs plate DMSO controls (fold change (ratio)); higher = more amine produced, active = hit call of the paper (significant change in both replicates, either direction)
Outline: as §2

[9] = system: Klebsiella aerogenes DSM 30053; experiment: as above
Outline: as §2

Escherichia coli IAI1 [10] = experiment: fold change of Cadaverine concentration vs plate DMSO controls (fold change (ratio)); higher = more amine produced, active = hit call of the paper (significant change in both replicates, either direction)
Outline: as §2

[11] = system: Klebsiella aerogenes DSM 30053; experiment: as above
Outline: as §2

[12] = system: Ruminococcus gnavus DSM 108212; experiment: fold change of 2-Phenylethylamine concentration vs plate DMSO controls (fold change (ratio)); higher = more amine produced, active = hit call of the paper (significant change in both replicates, either direction)
Outline: as §2

Row | SMILES | growth [1] | growth (Escherichia coli IAI1 [2]) | growth [3] | growth [4] | fold change of Histamine concentration [5] | fold change of Tryptamine concentration [6] | fold change of Tryptamine concentration [7] | fold change of Putrescine concentration (Escherichia coli IAI1 [8]) | fold change of Putrescine concentration [9] | fold change of Cadaverine concentration (Escherichia coli IAI1 [10]) | fold change of Cadaverine concentration [11] | fold change of 2-Phenylethylamine concentration [12]
1 | CC[C@@H](CO)NCCN[C@@H](CC)CO [Ethambutol dihydrochloride] (20 µM) | 0.97 | 1.02 | 1.01 | 0.965 | 0.958 (inactive) | 0.996 (inactive) | 1.04 (inactive) | 1.05 (inactive) | 0.987 (inactive) | 0.954 (inactive) | 1.01 (inactive) | 1.09 (inactive)
2 | NCCCC(O)(P(=O)(O)O)P(=O)(O)O [Alendronate sodium] (20 µM) | 1.08 | 1.04 | 1.1 | 1.03 | 0.858 (inactive) | 1.1 (inactive) | 1.05 (inactive) | 0.992 (inactive) | 0.947 (inactive) | 1.01 (inactive) | 1.01 (inactive) | 1.05 (inactive)
3 | N[C@@H](CSCCCO)C(=O)O [Fudosteine] (20 µM) | 0.96 | 1.05 | 1.01 | 1.14 | 0.977 (inactive) | 0.939 (inactive) | 1 (inactive) | 1.05 (inactive) | 1.02 (inactive) | 0.981 (inactive) | 1.01 (inactive) | 1.03 (inactive)
4 | NC[C@H]1O[C@H](O[C@H]2[C@H](O)[C@@H](O[C@H]3O[C@H](CO)[C@@H](O)[C@H](N)[C@H]3O)[C@H](N)C[C@@H]2N)[C@H](N)C[C@@H]1O [Tobramycin] (20 µM) | 1.09 | 0.95 | 0.772 | 0.73 | 0.65 (active) | 1.13 (inactive) | 0.946 (inactive) | 0.911 (inactive) | 0.922 (inactive) | 0.889 (inactive) | 0.978 (inactive) | 0.941 (inactive)
5 | CCCCOC(=O)c1ccc(O)cc1 [Butylparaben] (20 µM) | 1.09 | 0.963 | 0.965 | 1.01 | 1.01 (inactive) | 0.984 (inactive) | 0.964 (inactive) | 0.939 (inactive) | 0.968 (inactive) | 1.04 (inactive) | 0.984 (inactive) | 0.953 (inactive)
6 | CSc1nc2cc(Cl)c(Oc3cccc(Cl)c3Cl)cc2[nH]1 [Triclabendazole] (20 µM) | 0.189 | 1.07 | 0.985 | 0.767 | 1.04 (inactive) | 0.0552 (active) | 0.514 (active) | 0.907 (inactive) | 0.984 (inactive) | 1.01 (inactive) | 1.04 (inactive) | 0.671 (inactive)
7 | C[C@H](O)C(=O)Nc1c(I)c(C(=O)NC(CO)CO)c(I)c(C(=O)NC(CO)CO)c1I [Iopamidol] (20 µM) | 1.2 | 1.02 | 1.05 | 1.25 | 1.04 (inactive) | 1.03 (inactive) | 1.07 (inactive) | 0.979 (inactive) | 0.995 (inactive) | 0.999 (inactive) | 1.01 (inactive) | 1.05 (inactive)
8 | CN1CCCN(C(c2ccccc2)c2ccc(Cl)cc2)CC1 (centres undefined) [Homochlorcyclizine dihydrochloride] (20 µM) | 1.12 | 0.99 | 1 | 0.861 | 0.994 (inactive) | 0.989 (inactive) | 0.918 (inactive) | 1.03 (inactive) | 1.01 (inactive) | 0.885 (inactive) | 1.01 (inactive) | 0.983 (inactive)
9 | NS(=O)(=O)c1cc2c(cc1C(F)(F)F)NC(Cc1ccccc1)NS2(=O)=O (centres undefined) [Bendroflumethiazide] (20 µM) | 0.897 | 1.01 | 1.06 | 1.05 | 0.915 (inactive) | 0.993 (inactive) | 0.993 (inactive) | 0.977 (inactive) | 0.971 (inactive) | 0.959 (inactive) | 1 (inactive) | 0.957 (inactive)
10 | CC1(C)O[C@@H]2C[C@H]3[C@@H]4C[C@H](F)C5=CC(=O)C=C[C@]5(C)[C@@]4(F)[C@@H](O)C[C@]3(C)[C@]2(C(=O)CO)O1 [Fluocinolone acetonide] (20 µM) | 1.13 | 1.04 | 1.01 | 0.973 | 1.06 (inactive) | 1.02 (inactive) | 0.996 (inactive) | 1.05 (inactive) | 1.04 (inactive) | 1.05 (inactive) | 1 (inactive) | 0.976 (inactive)
11 | COc1cccc(N(C)C(=S)Oc2ccc3c(c2)CCCC3)n1 [Liranaftate] (20 µM) | 1.1 | 0.972 | 0.969 | 0.941 | 1 (inactive) | 0.974 (inactive) | 1.31 (active) | 0.998 (inactive) | 1.06 (inactive) | 1.01 (inactive) | 1.07 (inactive) | 1.69 (active)
12 | COc1ccccc1Oc1c(NS(=O)(=O)c2ccc(C(C)(C)C)cc2)nc(-c2ncccn2)nc1OCCO [Bosentan] (20 µM) | 1.15 | 1.14 | 1.23 | 1.2 | 0.938 (inactive) | 0.987 (inactive) | 0.978 (inactive) | 1.09 (inactive) | 1.05 (inactive) | 1.03 (inactive) | 1.04 (inactive) | 0.959 (inactive)

Source: the supplement of paper PMC12494721
